The values below come from PubChem BioAssay (Tox21).

Where “and” joins values, the source holds several entries; their conditions need not be identical. Identical values can stand only once. Inconclusive results are not listed. Entries that show only a call come without a potency. Calls of active or inactive are those of the source. Calls follow the shape of the dose curve; as a rule, active = well fitted inhibition curve with a large enough effect in the signal ratio in the repeat runs; inconclusive = weak or mixed curves, or effect the other way; inactive = flat fitted curve, though single readings scatter; the % refers to the signal ratio.
Potency is read from the fitted curve at half-maximal effect.

The experiment is described as follows: qHTS assay for small molecule disruptors of the mitochondrial membrane potential (AID 720635). To be noted: HepG2 mitochondrial membrane potential, Mito-MPS dye ratio; series mostly up to 83.2 µM. An excerpt: U.S. Tox21 Program National Center for Advancing Translational Sciences [NCATS] NIH Chemical Genomics Center [NCGC] U.S. Environmental Protection Agency [EPA] National Institutes of Environmental Health Sciences [NIEHS] National Toxicology Program [NTP] U.S. Food and Drug Administration [FDA] Tox21 Assay Overview: Mitochondrial membrane potential (MMP), one of the parameters for mitochondrial function, is generated by mitochondrial electron transport chain that creates an electrochemical gradient by a series of redox reactions. This gradient drives the synthesis of ATP, a crucial molecule for various cellular processes. Measuring MMP in living cells is commonly used to assess the effect of chemicals on mitochondrial function. […] The dye accumulates in the mitochondria of healthy cells as aggregates, with red fluorescence. The mitochondrial potential collapses and the dye can no longer accumulate in the mitochondria and remains in the cytoplasm in monomers, with green fluorescence.
Tox21 Assay Protocol Summary: 2,000 HepG2 cells in 5 uL/well were dispensed into black, clear-bottom 1536-well plates using a Multidrop Combi (Thermo Scientific) dispenser. The assay plates were incubated overnight at 37C to allow cells to attach to the wells, followed by the transfer of 23 nL compound or DMSO vehicle by a pin tool (Kalypsys). The plates were incubated for 1 hr at 37C and 5% CO2, followed by the addition of 5 uL of 2X Mito-MPS dye (BD Biosciences) into each well using Flying Reagent Dispenser (Aurora Discovery) and then following 30 min incubation at 37C. Fluorescence intensity (490nm excitation and 535nm emission for monomers; and 540nm excitation and 590nm emissions for aggregates) was measured using an Envision plate reader.
For `CC(C)(Oc1ccc(Cl)cc1)C(=O)O`, the Potency entry was “inactive”.

Consider `O=C(O)CCCC(=O)O`, for which the Potency entry is “inactive”.

For `CCCCCCOCCOCCO`, the Potency entry is “inactive”.

Take `CCC(Cc1c(I)cc(I)c(N)c1I)C(=O)O` (stereo not given): the Potency entry was “inactive”.

On to `OC[C@H]1O[C@@H]2O[C@H]3[C@H](O)[C@@H](O)[C@@H](O[C@H]4[C@H](O)[C@@H](O)[C@@H](O[C@H]5[C@H](O)[C@@H](O)[C@@H](O[C@H]6[C@H](O)[C@@H](O)[C@@H](O[C@H]7[C@H](O)[C@@H](O)[C@@H](O[C@H]1[C@H](O)[C@H]2O)O[C@@H]7CO)O[C@@H]6CO)O[C@@H]5CO)O[C@@H]4CO)O[C@@H]3CO`, for which the Potency entry is “inactive”.

Consider `CCCN1C=CN(C)C1`, for which the Potency entry was “inactive”.

On to `C=C[C@H]1CN2CC[C@H]1C[C@H]2[C@H](O)c1ccnc2ccc(OC)cc12`, for which the Potency result is “inactive”.

Consider `Cc1ccc(S(=O)(=O)NCl)cc1`, for which the Potency entry was “inactive”.

As to `c1ccc2c(c1)[nH]c1ccccc12`, the Potency is 19 µM (active) and 21.7 µM (active).

Consider `CN(C)C`, for which the Potency entry was “inactive”.

Turning to `NC[C@H](O)c1ccc(O)c(O)c1`, the Potency entry is “inactive”.

Take `C=C[C@@]1(C)CC(=O)[C@]2(O)[C@@]3(C)[C@@H](O)CCC(C)(C)[C@@H]3[C@H](O)[C@H](OC(C)=O)[C@@]2(C)O1`: the Potency is 26.6 µM (active).

Take `O=C(O)CCCCCCCCCCCC(=O)O`: the Potency entry is “inactive”.

Turning to `C=C1C[C@H]2[C@@H]3C=C(C)C4=CC(=O)CC[C@]4(C)[C@H]3CC[C@]2(C)[C@@]1(OC(C)=O)C(C)=O`, the Potency entry is “inactive”.

Consider `CC(=O)Oc1ccc(C(c2ccc(OC(C)=O)cc2)c2ccccn2)cc1`, for which the Potency was 6.68 µM (active) and 21.6 µM (active).

Turning to `O=C(O)c1cc(=O)[nH]c(=O)[nH]1`, the Potency result was “inactive”.

For `O=C1CCc2ccccc2O1`, the Potency result is “inactive”.

`CC1(C)OC(=O)NC1=O`: the Potency entry is “inactive”.

With `COC(=O)c1ccc(C)cc1`, the Potency result is “inactive”.

Regarding `Cc1ccc(C(C)(C)C)c(O)c1`, the Potency was 26.4 µM (active) and 17.2 µM (active).

With `C[C@]12CC[C@@H]3c4ccc(O)cc4CC[C@H]3[C@@H]1CC[C@@H]2O`, the Potency was 26.6 µM (active) and 30.6 µM (active) and 17.2 µM (active).

For the molecule `CCO[Si](CCCNC(N)=O)(OCC)OCC`, the Potency result is “inactive”.

With `CNC[C@H](O)c1ccc(O)c(O)c1`, the Potency entry was “inactive”.

In the case of `Cc1ccc(/C(=C\CN2CCCC2)c2ccccn2)cc1`, the Potency result is “inactive”.

In the case of `CCCOCCO`, the Potency entry is “inactive”.

For `Nc1cc([N+](=O)[O-])ccc1C(=O)O`, the Potency was 38.6 µM (active).

Take `CC(C)=CCO`: the Potency entry is “inactive”.

`Cc1ccc(C)c(O)c1`: the Potency entry was “inactive”.

Take `CC1(C)O[C@@H]2C[C@H]3[C@@H]4C[C@H](F)C5=CC(=O)C=C[C@]5(C)[C@@]4(F)[C@@H](O)C[C@]3(C)[C@]2(C(=O)CO)O1`: the Potency result is “inactive”.

Consider `Brc1nc2ccccc2s1`, for which the Potency entry was “inactive”.

On to `C=CCOC(=O)C(=C)C`, for which the Potency result is “inactive”.

In the case of `C/C=C/C(=O)N(CC)c1ccccc1C`, the Potency result is “inactive”.

For `O=Cc1ccccc1C=O`, the Potency was 21.1 µM (active) and 30.6 µM (active).

Regarding `CC1(C)C(C=C(Cl)Cl)C1C(=O)OCc1cccc(Oc2ccccc2)c1` (stereo not given), the Potency was 30.6 µM (active).

In the case of `OCCNCCO`, the Potency entry was “inactive”.

Consider `C[N+](C)(C)CCO`, for which the Potency entry is “inactive”.

Take `FC(F)(F)C(Cl)Br` (stereo not given): the Potency result is “inactive”.

Consider `c1ccc2ncccc2c1`, for which the Potency result was “inactive”.

For the molecule `C1COCCN1`, the Potency result was “inactive”.

As for `O=S1(=O)CCCO1`, the Potency entry was “inactive”.
